In PubChem BioAssay one finds log fold change Tl+ flux data, which are given here for 13 molecules.

A number with no mark means an inactive call. Activity calls are given as the source filed them.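 How the source made its calls: active means thallium flux through the channel raised or lowered by more than 3 SD from vehicle-only wells, actives on both sides; inactive means the rest.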

Common to all, as to assay: modulators of BK channel variants, profiling panel, selectivity assay, cell-based, U2OS BacMam, thallium flux, beta subunits (AID 1259406);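 further: initial slope of Thallos dye fluorescence rise after thallium is added; log ratio against the mean of 0.3% DMSO vehicle wells on the same plate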
The test system of one assay is F380Y. The following applies: at 30 µM.
The subject of the next assay is F380Y/beta1. Conditions: at 30 µM.
The subject of a further assay is F380Y/beta2Delta. Conditions: at 30 µM.
A further assay relates to F380Y/beta4. Conditions: at 30 µM.
For assay [1], the target named is Calcium-activated potassium channel subunit alpha-1 (Homo sapiens) + Leucine-rich repeat-containing protein 26 (Homo sapiens) (UniProt Q12791+Q2I0M4). The following applies: F380Y/Slo1WT/gamma1, at 30 µM.
Sequence of Calcium-activated potassium channel subunit alpha-1 (Homo sapiens) + Leucine-rich repeat-containing protein 26 (Homo sapiens) (Q2I0M4 whole entry, looked up, one chain of several): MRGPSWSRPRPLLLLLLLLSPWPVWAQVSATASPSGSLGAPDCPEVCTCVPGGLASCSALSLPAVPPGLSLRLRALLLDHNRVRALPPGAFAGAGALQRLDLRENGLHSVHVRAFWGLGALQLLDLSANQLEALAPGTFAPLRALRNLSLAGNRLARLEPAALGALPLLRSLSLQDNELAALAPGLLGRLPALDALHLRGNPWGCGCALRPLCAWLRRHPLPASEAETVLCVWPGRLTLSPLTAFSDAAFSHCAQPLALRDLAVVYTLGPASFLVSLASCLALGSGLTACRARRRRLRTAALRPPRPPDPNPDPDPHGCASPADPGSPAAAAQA
For the next assay, the system named is R275C. The following applies: at 30 µM.
Another assay has as its system R275C/beta1. The following applies: at 30 µM.
For another assay, the system named is R275C/beta2Delta. Conditions: at 30 µM.
Another assay concerns R275C/beta4. The following applies: at 30 µM.
In another assay the test system is R275C/Slo1WT/beta2. Conditions: at 30 µM.

For `COc1cccc(CC(=O)NC2CCN(c3nccc(C(F)(F)F)n3)CC2)c1`, the log fold change Tl+ flux with F380Y was -0.0079; in the assay on F380Y/beta1, -0.0102; with F380Y/beta2Delta it was 0.00797; in the assay on F380Y/beta4, -0.0197; in assay [1] it was -0.0334; in the assay on R275C, -0.0558. Also, the log fold change Tl+ flux in the assay with R275C/beta1 was -0.0259; with R275C/beta2Delta, -0.00912; with R275C/beta4 it was 0.0415; in the assay with R275C/Slo1WT/beta2 it was 0.0233.

Consider `Cc1onc(-c2ccccc2)c1N1C(=O)CCN(C(C)C)C1=O`, for which the log fold change Tl+ flux is -0.0312 with F380Y; -0.00917 with F380Y/beta1; -0.0373 in the assay with F380Y/beta2Delta; -0.00603 with F380Y/beta4; -0.0319 in assay [1]; -0.0915 (active) in the assay with R275C. For the same molecule, the log fold change Tl+ flux in the assay with R275C/beta1 was 0.0435; in the assay on R275C/beta2Delta it was -0.0125; in the assay on R275C/beta4 it was -0.0122; in the assay with R275C/Slo1WT/beta2, 0.000512.

Regarding `N#Cc1ccc(NCCc2ccccn2)c([N+](=O)[O-])c1`, the log fold change Tl+ flux is 0.00452 in the assay with F380Y; -0.0335 with F380Y/beta1; -0.0123 in the assay with F380Y/beta2Delta; -0.0514 in the assay with F380Y/beta4; -0.00295 in assay [1]; -0.00307 with R275C. In addition, the log fold change Tl+ flux in the assay with R275C/beta1 is -0.0352; with R275C/beta2Delta it was -0.049; with R275C/beta4, 0.0115; in the assay with R275C/Slo1WT/beta2 it was 0.0168.

As for `COC(=O)c1sc(-c2ccc(Cl)cc2)cc1NC(=O)c1ccc2nsnc2c1`, the log fold change Tl+ flux in the assay with F380Y is 0.0226; in the assay on F380Y/beta1 it was 0.0354; in the assay with F380Y/beta2Delta, 0.0206; with F380Y/beta4, 0.0283; in assay [1] it was 0.00872; in the assay with R275C, 0.0185. Further, the log fold change Tl+ flux is -0.00968 in the assay on R275C/beta1, -0.0231 in the assay on R275C/beta2Delta, -0.00956 in the assay with R275C/beta4 and 0.0403 with R275C/Slo1WT/beta2.

In the case of `O=C(Nc1ccc(OC(F)(F)F)cc1)Nc1cc(C(F)(F)F)ccc1N1CCOCC1`, the log fold change Tl+ flux was 0.0283 with F380Y; -0.00979 in the assay on F380Y/beta1; 0.0491 in the assay with F380Y/beta2Delta; -0.00808 in the assay on F380Y/beta4; 0.0378 in assay [1]; 0.022 in the assay on R275C. For the same molecule, the log fold change Tl+ flux was 0.0354 with R275C/beta1, -0.0143 in the assay with R275C/beta2Delta, -0.0232 in the assay with R275C/beta4 and -0.0238 in the assay with R275C/Slo1WT/beta2.

Take `COc1ccc(CNCc2cc(OC)c(OC)c(OC)c2)cc1`: the log fold change Tl+ flux in the assay on F380Y is -0.0783; in the assay with F380Y/beta1, 0.0429; with F380Y/beta2Delta it was -0.0785; with F380Y/beta4 it was -0.1 (active); in assay [1], -0.099; with R275C, -0.0423. Moreover, the log fold change Tl+ flux is 0.0356 in the assay on R275C/beta1, -0.0892 (active) in the assay on R275C/beta2Delta, -0.0177 in the assay on R275C/beta4 and -0.102 (active) with R275C/Slo1WT/beta2.

As to `O=C(NC(=O)C12CC3CC(CC(C3)C1)C2)Nc1ccc(Cl)cc1`, the log fold change Tl+ flux in the assay on F380Y is 0.00432; in the assay on F380Y/beta1, -0.0267; in the assay with F380Y/beta2Delta it was -0.0384; in the assay with F380Y/beta4, -0.0415; in [1] it was 0.0168; in the assay with R275C, -0.00652. Besides, the log fold change Tl+ flux in the assay on R275C/beta1 is -0.0129; with R275C/beta2Delta it was -0.0163; in the assay with R275C/beta4, 0.0337; in the assay on R275C/Slo1WT/beta2, -0.0195.

Turning to `COC(=O)Cc1cccc2c(=O)c3ccccc3oc12`, the log fold change Tl+ flux in the assay on F380Y was 0.00439; in the assay on F380Y/beta1, -0.00882; in the assay with F380Y/beta2Delta, 0.0497; with F380Y/beta4, 0.0357; in assay [1] it was 0.00575; in the assay with R275C, 0.0179. Besides, the log fold change Tl+ flux in the assay on R275C/beta1 is -0.0476; in the assay with R275C/beta2Delta, 0.00558; in the assay on R275C/beta4, 0.00377; in the assay with R275C/Slo1WT/beta2, 0.049.

On to `CC(=O)CSc1nc(SCC(C)=O)c2cnc(N3CCCC3)nc2n1`, for which the log fold change Tl+ flux is -0.0105 in the assay with F380Y; -0.0297 with F380Y/beta1; -0.00118 in the assay on F380Y/beta2Delta; -0.00484 in the assay on F380Y/beta4; 0.0577 in [1]; -0.0104 in the assay on R275C. The log fold change Tl+ flux was -0.000725 in the assay on R275C/beta1, -0.0224 in the assay with R275C/beta2Delta, -0.00829 with R275C/beta4 and 0.0731 in the assay on R275C/Slo1WT/beta2.

Turning to `CCOC(=O)Cn1c(-c2c(Cl)cccc2Cl)noc1=O`, the log fold change Tl+ flux is 0.00248 in the assay on F380Y; -0.00728 in the assay on F380Y/beta1; -0.0091 in the assay with F380Y/beta2Delta; -0.00368 in the assay with F380Y/beta4; -0.0669 in [1]; 0.0179 in the assay on R275C. For the same molecule, the log fold change Tl+ flux in the assay with R275C/beta1 is -0.00444; in the assay on R275C/beta2Delta it was 0.0184; in the assay with R275C/beta4 it was -0.018; in the assay on R275C/Slo1WT/beta2 it was 0.00072.

With `Clc1ccc(-c2nc(-c3cnccn3)no2)cc1`, the log fold change Tl+ flux in the assay on F380Y is -0.0251; in the assay with F380Y/beta1, 0.0188; in the assay on F380Y/beta2Delta it was -0.00983; in the assay on F380Y/beta4, 0.0205; in [1] it was -0.00021; in the assay on R275C it was 0.00752. The log fold change Tl+ flux in the assay with R275C/beta1 was -0.0226; in the assay with R275C/beta2Delta it was 0.0101; in the assay with R275C/beta4, 0.00987; with R275C/Slo1WT/beta2 it was 0.0471.

For the molecule `O=C(CCn1nc(-c2ccc(F)cc2)ccc1=O)NCc1ccccc1`, the log fold change Tl+ flux is 0.0369 in the assay with F380Y; 0.0341 in the assay on F380Y/beta1; 0.06 in the assay on F380Y/beta2Delta; -0.00672 with F380Y/beta4; 0.0366 in [1]; 0.021 in the assay on R275C. Also, the log fold change Tl+ flux with R275C/beta1 was 0.0385; in the assay with R275C/beta2Delta it was 0.0213; with R275C/beta4 it was 0.037; in the assay on R275C/Slo1WT/beta2, 0.000143.

Take `COc1ccccc1NC(=S)NNC(=O)CSc1ccccc1[N+](=O)[O-]`: the log fold change Tl+ flux with F380Y is 0.0388; in the assay on F380Y/beta1 it was 0.0156; in the assay with F380Y/beta2Delta, 0.0403; in the assay on F380Y/beta4, 0.0916; in assay [1], 0.0332; with R275C it was -0.0193. The log fold change Tl+ flux in the assay on R275C/beta1 is 0.0469; in the assay on R275C/beta2Delta, 0.064; in the assay with R275C/beta4, 0.00382; with R275C/Slo1WT/beta2, -0.0222.
